# Measurements: PubChem BioAssay AID434947 (Broad Institute, 2010)
# About 15 (0.7%) of roughly 2,200 compounds were called active. This excerpt belongs to a sample that is enriched for actives. Unmarked numbers belong to inactive results.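 The calls were made as follows: active = fitted half-maximal concentration for loss of luminescence signal no more than a set limit of log units above the top tested concentration; inconclusive = flat fit with 30 to 70% signal loss, or invalid fit; inactive = half-maximal concentration above that set limit.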
# Assay: ADP-Glo luciferase signal interference – biochemical, luminescence, cell-free, homogeneous, artefact control for GSK3beta inhibitor project, dose response (AID 434947);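 also: kinase-free counter screen of ADP-Glo detection reagents for GSK3beta hits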
# Conditions: Cell-free ADP-Glo reagents, 5 uM ADP
row,SMILES,EC50
1,Cc1ccc(NC(=O)CSCc2ccc(F)cc2)cc1,> 30 µM
2,CN(C)Cc1c(O)ccc2c(=O)c(-c3ccccc3)c(C(F)(F)F)oc12,> 30 µM
3,Clc1ccc(-c2nnc(-c3ccccc3)c(N3CCSCC3)n2)cc1,> 30 µM
4,CCOC(=O)c1nnn(-c2nonc2N)c1CN(CC)CC,> 30 µM
5,COc1ccc(N(C(=O)c2ccncc2)S(=O)(=O)c2cccc([N+](=O)[O-])c2)cc1,> 30 µM
6,O=C(Nc1ccccc1)Nc1ccncc1,> 30 µM
7,N#Cc1cccc(-c2nnc(SCc3ccccc3C#N)o2)c1,> 30 µM
8,Cc1csc(SCC(=O)Nc2ccc(Cl)cn2)n1,> 30 µM
9,CCOc1cc(C2c3c(n[nH]c3C)C(=O)N2c2ccc(Br)cc2)ccc1O (stereo not given),> 30 µM
10,NC1=NC(=Nc2ccccc2)c2ccccc21,> 30 µM
11,CC(OC(=O)c1nsc(Cl)c1Cl)C(=O)NCc1ccco1 (stereo not given),> 30 µM
12,Cc1ccc(S(=O)(=O)CC(=O)c2cc3cccc(C)c3oc2=O)cc1,> 30 µM
13,COc1ccc(C(=O)O/N=C(/C)c2cccs2)cc1,16.2 µM (active)
14,CCn1c(/C=C/N(C(C)=O)c2ccccc2)[n+](CC)c2ccc(Cl)cc21,> 30 µM
15,O=C(c1cccs1)c1coc2ccc(O)c(CN(CCO)CCO)c12,> 30 µM
16,COc1cc(C(c2nnnn2C(C)(C)C)N2CCN(c3nc4ccccc4s3)CC2)ccc1O (stereo not given),> 30 µM
17,O=C(Nc1cc(-c2ccccc2)[nH]n1)c1ccccc1,> 30 µM
18,CCOC(=O)c1cnc2c(C)cccc2c1Nc1ccc(N2CCOCC2)cc1,> 30 µM
19,Cc1nn(-c2ccccc2)c2c1cc1c(=O)n(C)c(=O)nc-1n2-c1ccccc1F,> 30 µM
20,CCOC(=O)COC(=O)c1ccc(O)cc1,> 30 µM
21,Cc1cc(NC(=O)/C=C/c2cccc(F)c2)n(-c2nc3ccccc3[nH]2)n1,> 30 µM
22,CCc1nnc(NC(=O)c2cc(-c3ccccc3)nn2-c2ccccc2)s1,> 30 µM
23,COCc1c(C(=O)Nc2ccc(Cl)cc2F)oc2ccccc12,> 30 µM

row,SMILES,EC50
1,CCCC(=O)Nc1nn(CC(C)C)c2nc3cc(C)ccc3cc12,> 30 µM
2,COc1cccc(C(=O)Nc2ccc(C(=O)NCC(C)C)cc2)c1,> 30 µM
3,CCCOc1ccc(-c2c(C(=O)N/N=C(\C)c3ccco3)nnn2-c2nonc2N)cc1,> 30 µM
4,CC(C)CCSc1nnc(N)s1,> 30 µM
5,O=C(Nc1ccnn1C1CCN(Cc2cccc(OCCO)c2)CC1)C1CCCC1,> 30 µM
6,O=C(CCc1ccccc1)Nc1ccc2c(c1)OCCO2,> 30 µM
7,CN1CCN(C(=O)Cn2ncc3c([nH]c4ccccc43)c2=O)CC1,> 11 µM
8,COc1cc(/C=C2/SC(=Nc3ccc(O)cc3)NC2=O)ccc1O,> 30 µM
9,O=C(CS(=O)(=O)c1ccccc1)Nc1ncc([N+](=O)[O-])s1,> 30 µM
10,Cc1cnc(C(=O)OCC(=O)N2c3ccccc3CC2C)cn1 (stereo not given),> 30 µM
11,COc1cccc2cc(C(=O)OC(C)C(=O)c3ccc(C)cc3)c(=O)oc12 (stereo not given),> 30 µM
12,OCCNc1nc(-c2cccnc2)nc2ccccc12,> 30 µM
13,Cn1c(SCC(=O)NC2CCCCC2)nnc1-c1ccccn1,> 30 µM
14,COCCOc1ccc(C(F)(F)F)cc1NC(=O)COC(=O)c1cc[n+]([O-])cc1,> 30 µM
15,COc1ccc(/C=C2/Sc3ccc(C(=O)NCCN4CCCCCC4)cc3NC2=O)cc1,> 30 µM
16,c1ccc(CNc2nc(-c3cccnc3)nc3ccccc23)cc1,> 30 µM
17,COc1cccc(C2C3=C(CCCC3=O)Nc3[nH]n(-c4ccccc4)c(=O)c32)c1 (stereo not given),> 30 µM
18,CC1=C(C(=O)Nc2ccccc2F)C(c2cccs2)C2=C(CCCC2=O)N1 (stereo not given),> 30 µM
19,N#Cc1c(-c2ccccc2)nc(SCC(=O)Nc2ccc(OC(F)(F)Cl)cc2)[nH]c1=O,> 30 µM
20,COc1cccc(C(=O)CSc2nccn2C)c1,> 30 µM
21,Cn1c(=O)c2[nH]c(CCCC(=O)O)nc2n(Cc2ccccc2)c1=S,> 30 µM
22,Cc1ccc(S(=O)(=O)NCC2COc3ccccc3O2)cc1 (stereo not given),> 30 µM
23,COc1ccc(-c2nn(-c3ccccc3)cc2CO)cc1OC,> 30 µM

row,SMILES,EC50
1,CCCNC(=O)c1ccc(Cl)cc1Cl,> 30 µM
2,Cc1ccccc1-c1nc(CN2CCC(C(=O)N3CCN(c4ccccn4)CC3)CC2)c(C)o1,> 30 µM
3,COc1ccc2occ(C(=O)c3cccs3)c2c1,> 30 µM
4,COc1ccc2nc(Cl)cc(Cl)c2c1,> 30 µM
5,CCOC(=O)c1nnn(CC(=O)Nc2cccc(OC)c2)c1C(=O)OCC,> 30 µM
6,CCCn1c(SCC(=O)Nc2ccc(Cl)cn2)nnc1C1CC1,> 30 µM
7,Cc1cc(C(=O)c2ccccc2)c(NC(=O)CN2CCOCC2)s1,> 30 µM
8,Cn1c(=S)n(CCC(=O)O)c2ccccc21,> 30 µM
9,Cc1[nH]nc2c1C(c1cccs1)C1=C(CCCC1=O)N2 (stereo not given),> 30 µM
10,O=C1Nc2cc(C(=O)NCCCN3CCCC3)ccc2S/C1=C/c1ccccc1F,> 30 µM
11,Cc1ccnc(SCCn2c(N3CCOCC3)nc3c2c(=O)[nH]c(=O)n3C)n1,> 30 µM
12,COc1ccc(Nc2ccccc2C(=O)O)cc1,> 30 µM
13,COc1cccc(C(=O)NCC(=O)N/N=C(C)\C=C\c2ccccc2)c1,> 30 µM
14,N#Cc1ccc(CSc2nnc(-c3ccncc3)o2)cc1,> 30 µM
15,COC(=O)c1nnn(-c2nonc2N)c1CSc1ccc(Cl)cc1,> 30 µM
16,COc1cc(C2OCC3C(c4cc(OC)c(OC)c(OC)c4)OCC23)cc(OC)c1OC (stereo not given),> 30 µM
17,CCC(C)Nc1nc(N)c([N+](=O)[O-])c(NCc2ccccc2)n1 (stereo not given),> 30 µM
18,CCCCn1nc(NC(=O)COC)c2cc3cc(OC)ccc3nc21,> 30 µM
19,CS(=O)(=O)N(CCc1ccccc1)CC(=O)N1CCN(c2ccccc2F)CC1,> 30 µM
20,Nc1nc(NCCc2ccccc2)nc(NCCO)c1[N+](=O)[O-],> 30 µM
21,CCCc1cc(O)c2c(C)cc(=O)oc2c1,> 30 µM
22,CS(=O)(=O)N(Cc1ccccc1)c1ccc(C(=O)Nc2ccccc2Sc2ccccc2)cc1,> 30 µM
23,NC(=O)C1CCN(c2nc3c(S(=O)(=O)c4ccccc4)nnn3c3ccccc23)CC1,> 30 µM

row,SMILES,EC50
1,CC1(C)CC(=O)C=C(Nc2ccc(F)cc2)C1,> 30 µM
2,O=C(O)COc1ccc(C(=O)c2ccccc2)cc1,> 30 µM
3,COc1ccc(-c2nn(-c3ccccc3)cc2/C=C(\C#N)S(=O)(=O)c2ccccc2)cc1OC,> 30 µM
4,CCc1ccc(CNC(=O)C2CCC(=O)N(CCc3ccc(Cl)cc3)C2)nc1 (stereo not given),> 30 µM
5,CCCCn1nc(NC(=O)CCC)c2cc3cc(OC)ccc3nc21,> 30 µM
6,COC(CNC(=O)CCc1c(C)nc2c(c(C)nn2-c2ccc(C)cc2)c1C)OC,> 30 µM
7,CSc1nc(N)c2c3c(sc2n1)CN(C)CC3,> 30 µM
8,CN1CCN(c2ccccc2NC(=O)c2ccc(Br)o2)CC1,> 30 µM
9,CC(=O)C(Sc1ccc2nnc(-c3ccc(F)cc3)n2n1)C(C)=O,> 30 µM
10,c1ccc(OCCCn2nnc(-c3ccncc3)n2)cc1,> 30 µM
11,COc1cccc(/C=N/Nc2cc(Cl)nc(C)n2)c1O,> 30 µM
12,Cc1ccc2sc(N3CCN(CCNC(=O)c4ccco4)CC3)nc2c1C,> 30 µM
13,COc1ccc(-c2nn(-c3ccccc3)cc2/C=N/O)cc1OC,> 30 µM
14,Cc1nn(-c2ccccn2)c2c1C(c1ccsc1)C1=C(CCCC1=O)N2 (stereo not given),> 30 µM
15,CCN1CCc2c(sc(NC(=O)Cc3ccccc3)c2C(N)=O)C1,> 30 µM
16,CN(C)c1ccc(C(=O)NN2C(=O)c3ccccc3C2=O)cc1,> 30 µM
17,CC1(C)CC(=O)C=C(Nc2ccc3c(c2)OCCO3)C1,> 30 µM
18,Cc1cc(C(=O)OCCN2C(=O)c3ccccc3C2=O)c2ccccc2n1,> 30 µM
19,CCCn1nc(NC(=O)C(C)C)c2cc3cc(OC)ccc3nc21,> 30 µM
20,N#CCCn1cc(/C=N/O)c(-c2cccc([N+](=O)[O-])c2)n1,> 30 µM
21,COc1cccc(C(N)=O)c1,> 30 µM
